# Sampled rows, rich in hits. Any-hit rate of the full collection: about 8.7%.
# AMA1 RON2 block: disrupts binding of P. falciparum AMA1 to RON2. Potency, µM (highest dose often 58.2 µM), inactives show at the highest dose activity change, negative = inhibition, hits mostly inhibitors. 360,000 tested, 0.2% active. AlphaScreen AMA1-biotinylated RON2 peptide binding;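 note: 0% = vehicle wells and -100% = peptide control; nearly all actives have a fitted effect of over 45% in size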
#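 AMA1 (3D7) with his tag at 25 nM final met compounds first, then biotinylated RON2 peptide at 25 nM; detection used donor plus acceptor beads, 10 µg/mL apiece, read by AlphaScreen after 30 min at room temperature.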
# Pf growth 48h: P. falciparum growth inhibition at 48 hours (one generation); 310,000 tested, 5.9% active; Potency, µM (top dose mostly 28.7 µM), for the others: at the highest dose activity change, negative = inhibition, most hits filed as inhibitors; AID 504832; P. falciparum luciferase growth in erythrocytes, 48 h
#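 Read-out is firefly luciferase luminescence from an integrated reporter in P. falciparum, so falling signal marks reduced parasite growth. Infected erythrocytes were at 2% hematocrit and 0.1% parasitemia (final) in Albumax-supplemented RPMI 1640.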
# Vaccinia Venus: vaccinia inhibition (Venus reporter). Vaccinia virus Venus reporter expression, fluorescence. Potency, µM (titrated, usually from 36.5 µM), for the others: at the highest dose activity change, negative = inhibition, hits mostly inhibitors. 330,000 tested, 0.46% active; calls by dose curve; tested in A549 cells; note: nearly all actives have a fitted effect of over 30% in size
# Vaccinia mCherry: inhibitors of vaccinia virus infection (mCherry reporter signal). Vaccinia virus mCherry reporter infection, fluorescence. Potency, µM (top dose mostly 36.5 µM), for the others: at the highest dose activity change, negative = inhibition, hits mostly inhibitors. 310,000 tested, 0.63% active; calls by dose curve; tested in A549 cells; note: nearly all actives have a fitted effect of over 35% in size
# Pf growth 96h: inhibits malaria parasite growth, 96 h | 320,000 tested, 6.9% active | AID 504834 | Potency, µM (highest dose often 28.7 µM), inactives show at the top dose activity change, negative = inhibition, most hits filed as inhibitors | P. falciparum luciferase reporter growth, 96 h
#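 Infected RBCs, 2% Hct / 0.05% parasitemia final; luciferase-reporter P. falciparum; cpd 96 h, 37 C, 5% CO2; luciferase detection reagent; luminescence.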
# Active calls of the source: *; i = inactive; ? = inconclusive; · = no result shown; [ ] = remark or other dose. Unless noted, calls come from the whole dose curve; as a rule, active = well fitted curve in the direction sought with a large enough effect; inconclusive = small, poorly fitted or top-dose-only effect, or another doubt; inactive = no such curve, though single readings can be large; an effect the other way counts as inactive or inconclusive. Unless noted, % is set by controls: 0 for no effect and ±100 for the full control effect; potency is the fitted concentration of half-maximal effect.
SMILES,AMA1 RON2 block,Pf growth 48h,Vaccinia Venus,Vaccinia mCherry,Pf growth 96h
COc1ccc(OCC(O)CN2CCC(CN3C(=O)c4cccc5cccc(c45)C3=O)CC2)cc1 (configuration not stated),-1%,8.3µM*,-23%,?,156%
Cc1ccc(NCc2cccn2-c2nnc(N3CCCCCC3)s2)cc1,·,·,3%,0%,·
O=C(/C=C/c1cn(CC(O)CN2CCCCCC2)c2ccccc12)c1cccs1 (configuration not stated),-20%,12µM*,-22%,-26%,-9%
CC1=C(c2ccc(C)c(C)c2)S(=O)(=O)N=C1N1CCC(C(=O)NCCc2ccco2)CC1,·,·,-13%,-26%,·
CS(=O)(=O)N(CC(=O)NCCSCc1ccccc1)c1ccccc1Br,-2%,8%,·,·,7.4µM*
Cn1nnnc1SCCCNCc1ccccc1OCc1ccc(Cl)cc1,·,·,-9%[7.34 µM],-4%[7.34 µM],·
O=C(NCc1ccc(C(F)(F)F)cc1)C12CN(Cc3ccccc3)CC1C(c1cccc([N+](=O)[O-])c1)=NO2 (configuration not stated),-28%,9.3µM*,-15%,-17%,9.3µM*
CC(=O)c1cccc(-n2c(=O)c3c4c(sc3n(Cc3ccccc3Cl)c2=O)CN(C(C)=O)CC4)c1,·,·,-6%,-7%,·
CC(C)CCNC(=O)CN1C(=O)COc2ccc(S(=O)(=O)N3CCOCC3)cc21,·,·,10%,-3%,·
C[C@]12C(=O)N(c3cccc(Cl)c3)C(=O)N1[C@H]1c3ccccc3OC[C@@H]1[C@H]2c1ccccc1,-3%,0%,-16%,i,10µM*
O=S1(=O)N=C(Nc2cccc(C(F)(F)F)c2)c2ccccc21,·,·,-18%,-27%,·
Cn1nnnc1Sc1ncnc2scc(-c3ccc(F)cc3)c12,1%,0%,?,10µM*,?
O=C(C[n+]1ccccc1)N/N=C/c1cc(Br)ccc1O,-24%,·,-18%,-10%,4.1µM*
C/C(CCN1CCc2nc(-c3ccccc3)c(-c3ccccc3)cc2C1)=N\O[C@@H](C)c1cc(-c2c(C)cc(C)cc2C)no1,0%,?,-24%,?,13µM*
CC(=O)OC(C)CS(=O)(=O)c1ccccc1 (configuration not stated),-6%,-3%,7.9µM*,7.9µM*,35%
CCOC(=O)C1=C(Cn2cnc3ccccc32)NC(=O)NC1c1cc(C)ccc1C (configuration not stated),-1%,?,-30%,?,?
CC1(C)CC(=O)C2=C(C1)OC(N)=C(C#N)C2c1ccccc1OC(=O)N1CCOCC1 (configuration not stated),-5%,-10%,-4%,-10%,5.9µM*
COc1cc(O)ccc1C1CC(=O)Nc2c1c(=O)nc(SCc1ccccc1C)n2C (configuration not stated),·,·,-9%,-1%,·
Cc1nn(C)c(Cl)c1S(=O)(=O)N[C@@H](c1ccccc1)[C@]1(C)C[C@H]1[C@@H](C)C(=O)Nc1ccc2ccccc2c1,-5%,-12%,?,?,-20%
Cc1ccc(NC2=CC(=O)CC(c3ccccc3)C2)cc1 (configuration not stated),-26%,?,-18%,-28%,?
CC(Nc1cc(N2CCCC2)ccc1[N+](=O)[O-])c1ccccc1 (configuration not stated),-1%,13µM*,-12%,·,?
O=C(Cn1c(=O)c2c(ncn2C2CCCC2)n(Cc2ccccc2)c1=O)N1CCc2ccccc21,2%,5.9µM*,-12%,-13%,37%
Cc1ccc(-n2c(C)cc(/C=N/NC(=O)CN(c3ccc(C)cc3C)S(C)(=O)=O)c2C)cc1,-7%,12µM*,-11%,·,?
CCCCNC(=S)N(C)/N=C/c1c(C)[nH]c2ccccc12,-3%,?,-15%,-27%,12µM*
COc1ccc(NC(C)=O)cc1NC(=O)c1cccc(S(=O)(=O)N2CCc3ccccc32)c1,-13%,13µM*,·,·,?
SMILES,AMA1 RON2 block,Pf growth 48h,Vaccinia Venus,Vaccinia mCherry,Pf growth 96h
O=C(Cc1ccc(F)cc1)N1CCC(CC2CC(c3cccc(Br)c3)=NO2)(C(=O)NCC2CCCCC2)CC1 (configuration not stated),-2%,?,?,-4%,1.2µM*
Cc1cccc(CCNC(=O)Cn2ncc3c(=O)oc4ccccc4c32)c1,·,·,4%,-8%,·
CC(C)c1ccc(NC(=O)c2cnc3sc(N4CCCC4)nn3c2=O)cc1,·,·,?,-8%,·
O=C(N/N=C/c1cn(-c2ccccc2)nc1-c1cc2ccccc2o1)c1c[nH]c2ccccc12,2%,3.3µM*,-23%,-16%,?
COc1ccc(-n2c(C)cc(C)c(C(C)=O)c2=S)cc1,?,15µM*,-6%,-14%,12µM*
Cc1ccc(CNC(=O)Nc2cc(C(=O)NCc3cccc(F)c3)ccc2N2CCCC2)cc1,·,·,-12%,-19%,·
COc1cc(OC)c2c(-c3cccc(-c4ccc(CO)cc4)c3)cc(=O)oc2c1,-3%,·,10µM*,?,·
Cc1ccc(C)c(NC(=O)C(c2ccccc2)N2Cc3ccccc3C2=O)c1 (configuration not stated),·,·,-2%,-14%,·
COc1cccc(CNC(=O)CCc2c(C)nn(-c3ccc(N4CCCC4)nn3)c2C)c1,·,·,-10%,0%,·
CC(C)c1ccc(NC(=O)C(NS(=O)(=O)c2ccc3c(c2)CCC(=O)N3)c2ccccc2)cc1 (configuration not stated),·,·,-4%,-14%,·
CC1CCN(CCOc2cccc(Br)c2)CC1,3%,8%,-5%,-11%,?
COc1ccc(C(CCNC(C)c2ccccc2)c2ccc(F)cc2)cc1 (configuration not stated),-2%,?,?,11µM*,?
CC(C)C(=O)N1c2nc(-c3ccco3)nn2C2(CCCCC2)[C@@H]2CCCC[C@@H]21,·,·,1%,8%,·
Cc1ccc(C2(c3ccc(C)cc3)CC2C(=O)NCc2cccnc2)cc1 (configuration not stated),-16%,-26%,-25%,-12%,1.9µM*
COc1ccc(CNCC(O)(c2ccc(Cl)cc2)c2ccc(Cl)cc2)cc1OC,-9%,2.1µM*,·,·,1.5µM*
CCOC(=O)CNC(=O)N1CCCC(C(=O)c2ccc3c(c2)OCO3)C1 (configuration not stated),-5%,2%,·,·,12µM*
CC(C)Oc1ccc(S(=O)(=O)N2CCCCC2)cc1NC(=O)C1=COCCO1,13%,?,-21%,?,8.3µM*
O=C(/C=C/c1cccs1)Nc1cccnc1,-2%,216%,-3%,-8%,4.7µM*
COc1ccc(NC(=S)Nc2ccc3nsnc3c2)cc1,57%,20%,-7%,i,0.23µM*
